Measured values reported in PubChem BioAssay.
Calls of active or inactive are those of the source.

Experiment: PSAC antagonists in infected red cells, primary screen, cell-based, P. falciparum Indochina, OD700, 2 h (AID 1155);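 also: lysis reports solute entry through the parasite surface anion channel PSAC; channel blockers reduce lysis of infected cells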
Conditions: P. falciparum Indochina infected erythrocytes, osmotic lysis OD700; higher = more signal, called active from +8 up or from −8 down

z-score, inactive:
C[N+](C)(C)CCCCNC(=O)[C@H]1C[C@H]2C(=O)N[C@@H](Cc3ccccc3)C(=O)N2[C@H]1c1ccc(O)cc1 0.0222, CC(=O)NCCCC[C@@H]1NC(=O)[C@@H]2C[C@H](C(=O)NCCCCN(C)C)[C@H](c3cccc(OCCO)c3)N2C1=O 0.0655, COc1ccc(C(O)C2C=CC3C(=O)N(c4ccccc4)C(=O)C3N2Nc2ccc(C(C)C)cc2)cc1OCc1ccccc1 (centres undefined) 1.62, O=C(NCc1ccccc1)[C@@]1(Cc2ccccc2)N=C(c2ccc(OCCCO)cc2)O[C@H]1c1ccccc1 2.11, CCOC1=C2C(CN(S(=O)(=O)c3ccc(C)cc3)C2c2ccc(C)cc2)C2C(=O)N(c3ccccc3)C(=O)C2C1 (centres undefined) 1.24, CCOC(=O)C[C@H]1[C@H](OC(=O)c2ccc(C(=O)c3ccccc3)cc2)[C@@H](NC(=O)c2ccc(-c3ccccc3)cc2)c2cc(OCCCO)ccc2N1C(=O)c1ccccc1 0.135, COCCOC(=O)N1C(=O)[C@@]2(c3cc(C#Cc4ccc(OC)cc4)ccc31)[C@H](c1ccc(O)cc1)N1[C@H](c3ccccc3)[C@H](c3ccccc3)OC(=O)[C@H]1[C@@H]2C(=O)NC[C@H](O)c1ccccc1 0.973

z-score, active:
[N-]=[N+]=NCc1ccccc1C[C@]1(C(=O)N2CCOCC2)N=C(c2ccc(OCCCO)cc2)O[C@H]1c1ccccc1N=[N+]=[N-] 25.3, [N-]=[N+]=Nc1ccccc1[C@H]1OC(c2ccc(OCCCO)cc2)=N[C@@]1(Cc1ccccc1)C(=O)O 27.2
